Screening data from PubChem.
Mtb FBA inh: inhibitors of M. tuberculosis fructose-bisphosphate aldolase; actives 2.3% (n = 360,000); inhibition, % at 1 µM; AID 588726; purified M. tuberculosis FBA, fluorescence read-out; P9WQA3; in the data active = inhibition above about 27%;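 note: 0% = vehicle and 100% = reference inhibitor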
Target sequence (P9WQA3 whole entry, looked up): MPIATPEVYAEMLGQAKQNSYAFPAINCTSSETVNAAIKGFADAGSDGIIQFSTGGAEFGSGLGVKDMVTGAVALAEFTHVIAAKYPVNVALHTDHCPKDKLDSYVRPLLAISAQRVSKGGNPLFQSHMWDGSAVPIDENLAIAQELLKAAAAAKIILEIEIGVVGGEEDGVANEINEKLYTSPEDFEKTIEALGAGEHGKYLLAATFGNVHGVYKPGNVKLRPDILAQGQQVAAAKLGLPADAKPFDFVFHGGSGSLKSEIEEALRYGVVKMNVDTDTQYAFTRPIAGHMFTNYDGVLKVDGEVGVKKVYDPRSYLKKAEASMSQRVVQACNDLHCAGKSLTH
PrPC surface inh: cell surface PrPC inhibition, primary TR-FRET screen; inhibition, % at 13.8 µM; TR-FRET read-out; AID 720596; actives 0.43% (n = 370,000); in the data active = inhibition above about 24%; note: 0% = median of the test wells and 100% = reference compound wells
GDH-TPI inh: GDH-TPI coupled enzyme inhibition counter-screen; inhibition, % at 4.8 µM; actives 1.2% (n = 360,000); AID 588335; GDH-TPI coupled enzyme counterscreen, NADH absorbance; in the data active = inhibition above about 30%;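 note: 0% = DMSO wells and 100% = wells lacking the enzyme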
TcdB GH inh: blocks C. difficile toxin B glycohydrolase activity | P18177 | TcdB glycohydrolase enzymatic assay, plate reader | inhibition, % at 9.99 µM | actives 0.24% (n = 350,000) | AID 652162; in the data active = inhibition above about 10%
Yp Topo-I inh: inhibitors of Yersinia pestis topoisomerase I; Y. pestis Topo-I cleavage product accumulation, plate reader; activity, % at 10 µM; actives 0.064% (n = 360,000); in the data active = activity above about 50%, passing the limit was not always enough
An asterisk follows results filed as active; . = not tested or not shown; + = active, no number. The list is not random: actives were taken first. Their share in the collection is about 3.2%.

SMILES | Mtb FBA inh | PrPC surface inh | GDH-TPI inh | TcdB GH inh | Yp Topo-I inh
CCN(CC)c1ccc(/C=N/NC(=O)c2cccc(S(=O)(=O)N3CCOCC3)c2)cc1 | 0 | 10 | 32* | 0 | 14
CCCCc1c(C)[nH]c2nc3ccccc3n2c1=O | 7 | -4 | 7 | 1 | -3
CCCN1[C@@H]2c3ccc(-c4ccncc4)c(=O)n3C[C@H]1[C@H](CO)[C@H]2C(=O)NCC1CC1 | . | . | . | 2 | .
NC(=O)c1cccc2c1-c1ccccc1/C2=N/NC(N)=S | -2 | -26 | 41* | 1 | -2
Cc1cccc(Nc2c([N+](=O)[O-])c(=O)oc3ccccc23)c1 | -4 | 1 | 32* | 1 | -6
Cc1cccc(-[n+]2c(C)cc(C)c3c(=O)[nH]c(=O)[nH]c32)c1 | + | -3 | 33* | -1 | 19
O=C(O)COc1ccccc1/C=N/NC(=O)c1cc(-c2ccc(F)cc2)nc2ccccc12 | 5 | -8 | 51* | 0 | 2
COC(=O)C1=C(c2ccc(F)cc2OCc2ccccc2)C[C@@H]2CC[C@H]1N2C(=O)NCCOc1ccccc1 | -2 | 4 | -7 | 10* | 7
CC1=CC(c2ccc(Cl)cc2)n2nc(N3C(=O)CCC3=O)nc2N1 (stereo unspecified) | 167* | . | 16 | . | 1
O=C(/C=C/C=C/c1ccc2c(c1)OCO2)N1CCCCC1 | 2 | -15 | 41* | 1 | 16
C[C@@H]1CN([C@H](C)CO)C(=O)c2cc(N(C)C)ccc2O[C@@H]1CN(C)C(=O)Nc1ccc(F)cc1 | . | . | . | -3 | .
CCOC(=O)CNc1c(-c2ccc(O)cc2)nc2ccc(Cl)cn12 | 5 | 3 | 16 | . | 4
CCc1cc(=O)oc2cc(O[C@@H]3O[C@H](CO)[C@@H](O)[C@H](O)[C@H]3O)c(Cl)cc12 | 22 | 7 | 16 | 1 | 5
Cc1ccc2nc(-c3ccc(NC(=S)NC(=O)CC(C)C)cc3)sc2c1 | 5 | 4 | 7 | . | 4
O=C(NN=Cc1ccc(N2CCOCC2)s1)c1ccc([N+](=O)[O-])cc1 | -6 | -35 | 26 | 3 | -12
C[C@H](CO)N1C[C@H](C)[C@H](CN(C)C(=O)Nc2ccc3c(c2)OCO3)Oc2ccc(NS(C)(=O)=O)cc2C1=O | . | . | . | -3 | .
CCOc1cc(C(=O)N2CCN(c3ccc(C(C)=O)cc3)CC2)cc(OCC)c1OCC | 1 | -5 | 31* | 2 | 1
O=C(O)c1ccccc1C(=O)Nc1ccccc1NC(=O)c1ccccc1C(=O)O | 4 | -5 | 19 | 1 | 3
CN1C[C@H](CO)C=C2c3cccc4[nH]cc(c34)C[C@H]21 | 172* | -8 | 9 | 2 | -12
Cc1cc(C(=O)N/N=C/c2ccc(-c3ccccc3Cl)o2)n[nH]1 | 2 | -2 | 34* | 3 | 10
Cc1cc(N2CCN(C)CC2)nc2ccc(NC(=S)N3CCN(c4ccc(F)cc4)CC3)cc12 | 9 | -2 | -3 | 2 | -11
O=C(CN1CCOCC1)N[C@H]1CC[C@@H](CCn2cc(C3CCCC3)nn2)O[C@H]1CO | . | . | . | 1 | .
Cn1nnc(NC(=S)NC(=O)c2ccc(-c3ccc(Br)cc3)o2)n1 | 2 | 6 | 26 | 0 | 5
Cc1sc2ncnc(N/N=C/c3ccccc3O)c2c1C | 0 | -1 | 35* | . | -4
CC(=O)C1=C(O)C(=O)N(CCO)C1c1ccccc1 (stereo unspecified) | 1 | 4 | 47* | 3 | -5
SMILES | Mtb FBA inh | PrPC surface inh | GDH-TPI inh | TcdB GH inh | Yp Topo-I inh
O=C(C[C@H]1C[C@H]2c3cc(NS(=O)(=O)c4ccc(F)cc4)ccc3O[C@H]2[C@@H](CO)O1)NCc1ccccn1 | . | . | . | 0 | .
CO[C@@H]1CN(C)C(=O)c2cc(NC(=O)c3ccno3)ccc2OC[C@@H](C)NC[C@@H]1C | . | . | . | 1 | .
CCN(CC)c1ccc(/C=N/NC(=O)c2ccco2)cc1 | -2 | 4 | 43* | . | -7
COc1cc(/C=C/c2ccc3c([N+](=O)[O-])cccc3n2)ccc1OCC(=O)O | -4 | -10 | 39* | 0 | 3
CNC[C@@H]1Oc2cc(C#Cc3cccnc3)ccc2S(=O)(=O)N([C@@H](C)CO)C[C@@H]1C | . | . | . | 2 | .
CC1(C)Cc2c(c(N3CCOCC3)nc3sc(-c4ccc(C(=O)O)o4)c(N)c23)CO1 | 69* | -9 | 37* | . | -4
COC(=O)CCc1c(C)c(C(=O)c2ccc(F)cc2)c2ccccn12 | 2 | -1 | 5 | 6 | 12
COc1ccccc1CN1CC[C@H]2[C@H](CO)Nc3ccc(-c4ccc(C(=O)N(C)C)cc4)cc3[C@H]21 | . | . | . | 1 | .
Cc1ccc(S(=O)(=O)c2c(N)n(CCCO)c3nc4ccccc4nc23)cc1 | 143* | -9 | 21 | . | 4
CCS(=O)(=O)Nc1ccc(C2=NN(C(=O)c3ccco3)C(c3ccc(Cl)o3)C2)cc1 (stereo unspecified) | 5 | -2 | 50* | 1 | -2
